Results filed as inconclusive are left out. Unmarked numbers belong to inactive results. Calls come from the whole dose curve; as a rule, active = well fitted inhibition curve with a large enough effect in the signal ratio in the repeat runs (not every such curve was filed as active); inconclusive = weak or mixed curves, or effect the other way; inactive = no such curve, though single readings can be large or run the other way; the % refers to the signal ratio.
% is set by controls: 0 for no effect and ±100 for the full control effect.

Sequence of Peroxisome proliferator-activated receptor delta (Homo sapiens) (Q03181 whole entry, looked up): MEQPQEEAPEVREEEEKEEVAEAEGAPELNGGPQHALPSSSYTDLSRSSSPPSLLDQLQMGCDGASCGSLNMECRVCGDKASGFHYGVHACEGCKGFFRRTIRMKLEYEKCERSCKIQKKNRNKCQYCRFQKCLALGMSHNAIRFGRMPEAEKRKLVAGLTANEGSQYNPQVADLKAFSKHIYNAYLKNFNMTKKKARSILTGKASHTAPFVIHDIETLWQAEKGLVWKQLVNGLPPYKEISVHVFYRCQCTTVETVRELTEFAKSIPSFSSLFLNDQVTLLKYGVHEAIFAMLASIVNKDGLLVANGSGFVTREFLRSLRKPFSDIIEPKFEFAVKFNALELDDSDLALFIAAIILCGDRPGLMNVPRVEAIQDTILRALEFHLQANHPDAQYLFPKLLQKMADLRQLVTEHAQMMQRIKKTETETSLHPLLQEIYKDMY

The target in the assay is Peroxisome proliferator-activated receptor delta (Homo sapiens) (UniProt Q03181). Briefly: qHTS assay to identify small molecule antagonists of the peroxisome proliferator-activated receptor delta (PPARd) signaling pathway (AID 743215).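 Note: cells stimulated with agonist L165041 at 300 nM final during compound exposure.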 The note with it: HEK293H PPARd-UAS-bla, beta-lactamase FRET ratio, antagonist, 17 h; series mostly up to 62 µM; ratio activity, negative = inhibition: at the top concentration. From the text:
U.S. Tox21 Program National Center for Advancing Translational Sciences [NCATS] NIH Chemical Genomics Center [NCGC] U.S. Environmental Protection Agency [EPA] National Institutes of Environmental Health Sciences [NIEHS] National Toxicology Program [NTP] U.S. Food and Drug Administration [FDA] Tox21 Assay Overview: The peroxisome proliferator-activated receptors (PPARs) are lipid-activated transcription factors of the nuclear receptor superfamily with three distinct subtypes namely PPAR alpha, PPAR delta (PPARd) and PPAR gamma. All these subtypes heterodimerizes with Retinoid X receptor (RXR) and have different physiological functions. […] To identify the compounds that inhibit PPAR-delta signaling, GeneBLAzer PPAR delta UAS-bla HEK293H cell line (Invitrogen, Carlsbad, CA, USA) containing a beta-lactamase reporter gene under the control of an Upstream Activator Sequence (UAS) was used to screen the Tox21 compound library.
Tox21 Assay Protocol Summary: PPARd-bla cells were dispensed at 3000 cells/5uL/well in 1536-well black wall/clear bottom plates using a Multidrop Combi (Thermo Fisher Scientific, Waltham, MA) dispenser. After the assay plates were incubated at 37 C and 5% CO2 for 5 h, 23 nL of compounds dissolved in DMSO, positive controls or DMSO only was transferred to the assay plate by a Pintool station (Kalypsys, San Diego, CA), followed by addition of 1ul L165041 (300 nM, final concentration in the wells). The assay plates were incubated at 37 C for 17 h, and then 1 uL of LiveBLAzerTM B/G FRET substrate was added using a Bioraptr Flying Reagent Dispenser (FRD) workstation (Beckman Coulter, Indianapolis, IN, USA). The assay plates were incubated at room temperature for 2 h and fluorescence intensity was measured by an Envision plate reader (PerkinElmer, Shelton, CT).
As to `CC(C)c1ccccc1C(C)C`, the “ratio activity, negative = inhibition” value is 5.82%. For `Cc1cccc(Oc2ccccc2)c1` the value was 19.7%.

On to `CCCC[C@H]1CN(CC2CCOCC2)C(=O)OC12CCN(C1(C)CCN(C(=O)c3c(C)ncnc3C)CC1)CC2`, for which the “ratio activity, negative = inhibition” value is 9.32%.

Regarding `CCCc1ccccc1`, the “ratio activity, negative = inhibition” value was 5.66%. As for `CN(C)CCCNCCCN`, the figure is 12.4%.

`CCCCCCCCCCCCCCCC(=O)OC/C=C(C)/C=C/C=C(C)/C=C/C1=C(C)CCCC1(C)C`: the “ratio activity, negative = inhibition” value is -7.05%.

Turning to `CC(=O)/C(C)=C/C1C(C)=CCCC1(C)C` (stereo not given), the “ratio activity, negative = inhibition” value is -1.47%.

Take `CC[C@H](C)[C@@H](C(=O)O)n1sc2ccccc2c1=O`: the “ratio activity, negative = inhibition” value was 0.521%. In the case of `COC(=O)C(C)=O`, the “ratio activity, negative = inhibition” value was -22% [at 80.4 µM].

As for `O=c1c2ccccc2nnn1CCl`, the “ratio activity, negative = inhibition” value is -10.4%. For `O=C(Cl)c1ccc([N+](=O)[O-])cc1` the value was 4.67%; for `O=[N+]([O-])c1cccc(Cl)c1Cl`, 3.33%. As for `Cc1ccc(C(N)=O)cc1N`, the figure is 15.4%; as for `OCCC1CCCCN1` (stereo not given), -3.03% [at 80.4 µM]; as for `Cc1cc(C)c(S(=O)(=O)O)cc1N=Nc1cc(S(=O)(=O)O)c2ccccc2c1O`, 11.4%. For `O=C(/C=C/c1ccc(O)c(O)c1)O[C@@H]1C[C@](O)(C(=O)O)C[C@@H](O)[C@H]1O` the value was 7.14% [at 80.4 µM]; for `CCOc1nc2cccc(C(=O)O)c2n1Cc1ccc(-c2ccccc2-c2nn[nH]n2)cc1`, -6.45%. In the case of `CCC(=O)OC(C)(C)C1CC=C(C)CC1` (stereo not given), the “ratio activity, negative = inhibition” value was -2.06%. As for `CCOC(=S)SSC(=S)OCC`, the figure is -10.4%; as for `CC(=O)SCc1ccco1`, 0.931%; as for `CC1(C)CCC(C)(C)c2cc(NC(=O)c3ccc(C(=O)O)cc3)ccc21`, 4.88%.

On to `N#CCCNCCC#N`, for which the “ratio activity, negative = inhibition” value is 0.566% [at 80.4 µM].

Turning to `O=C(Cl)c1c(Cl)cccc1Cl`, the “ratio activity, negative = inhibition” value is 13.7% [at 80.4 µM]. For `COc1ccc2[nH]c(S(=O)Cc3ncc(C)c(OC)c3C)nc2n1` (stereo not given) the value was 7.34%; for `O=C1Nc2cc(Cl)ccc2Oc2ccccc21`, 2.85%. Regarding `CCCC(=O)OCC`, the “ratio activity, negative = inhibition” value was -20.6%.

Consider `NC[C@H]1O[C@H](O[C@H]2[C@H](O)[C@@H](O[C@H]3O[C@H](CO)[C@@H](O)[C@H](N)[C@H]3O)[C@H](N)C[C@@H]2N)[C@H](O)[C@@H](O)[C@@H]1O`, for which the ratio activity, negative = inhibition is 3.27% [at 6.26 µM].

On to `O=CNc1ccccc1`, for which the “ratio activity, negative = inhibition” value is 1.85% [at 80.4 µM]. For `Nc1cnn([C@@H]2O[C@H](CO)[C@@H](O)[C@H]2O)c(=O)n1` the value was -15.1%; for `CCCCOC(=O)c1ccccc1C(=O)OCC(CC)CCCC` (stereo not given), -17.9%.

Turning to `CCCCOC(O)CC` (stereo not given), the “ratio activity, negative = inhibition” value is -13.9%. As for `CC[C@]12CCCN3CCc4c(n(c5ccccc45)C(=O)C1)[C@@H]32`, the figure is -0.104%; as for `Cc1ccc(C)o1`, 0.446% [at 80.4 µM]; as for `N#CCc1cccc(C(F)(F)F)c1`, -20.9%. For `Cc1ccc(O)c([C@H](CCN(C(C)C)C(C)C)c2ccccc2)c1` the value was -2.86%; for `CC(=O)c1ccc2c(c1)[C@H](NC(=O)c1ccc(F)cc1)[C@@H](O)C(C)(C)O2`, -14.2%; for `O=C(O)[C@@H]1[C@H]2C[C@H]3c4[nH]c5ccccc5c4CCN3C[C@@H]2CC[C@@H]1O`, -0.0324%. For `Oc1ccc(Cc2ccccc2)cc1` the value was -15.7%; for `Cc1ncsc1CCO`, 0.623%.

For `CCOC(=O)CC(=O)c1cc(F)c(Cl)nc1Cl`, the “ratio activity, negative = inhibition” value is -10.2% [at 80.4 µM].

The record behind these values is PubChem BioAssay (Tox21).
